Assay outcomes from PubChem BioAssay.
OTUD3 inh: inhibitors of human OTUD3 deubiquitinase. Q5T2D3. purified OTUD3, Ub-rhodamine fluorescence, 2 h. inhibition, % at 25 µM. actives 0.7% (n = 47,000)
Target sequence (Q5T2D3 whole entry, looked up): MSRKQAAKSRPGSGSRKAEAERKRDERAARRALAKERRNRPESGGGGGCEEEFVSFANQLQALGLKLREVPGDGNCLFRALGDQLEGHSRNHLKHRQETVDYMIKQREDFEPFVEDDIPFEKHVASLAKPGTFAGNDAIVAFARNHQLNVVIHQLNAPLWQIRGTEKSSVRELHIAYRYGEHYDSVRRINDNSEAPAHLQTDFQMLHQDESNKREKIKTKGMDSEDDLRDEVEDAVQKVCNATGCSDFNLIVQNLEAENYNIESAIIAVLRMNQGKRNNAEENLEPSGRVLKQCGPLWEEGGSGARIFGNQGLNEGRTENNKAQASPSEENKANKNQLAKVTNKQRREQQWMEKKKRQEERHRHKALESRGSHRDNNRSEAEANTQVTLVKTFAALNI
USP17 block: blocks human USP17 ubiquitin-rhodamine cleavage. A8MUK1. purified USP17, Ub-rhodamine cleavage fluorescence, 3 h. inhibition, % at 50 µM. actives 6.5% (n = 47,000). AID 1645855
USP28 inh: inhibitors of human USP28 deubiquitinase; purified USP28, Ub-rhodamine cleavage fluorescence, 30 min; AID 1645857; Q96RU2; inhibition, % at 25 µM; actives 3% (n = 47,000)
USP30 inh: inhibitors of human USP30 deubiquitinase; Q70CQ3; purified USP30, Ub-rhodamine cleavage fluorescence; inhibition, % at 25 µM; actives 5.3% (n = 47,000)
Numbers without * were called inactive; · = no result shown. Compounds with a hit are over-represented: about 11% of the library has one in this group of screens. No stated cut-off is given here; in the data, active means inhibition above about 30%; inactive means the rest.

SMILES	OTUD3 inh	USP17 block	USP28 inh	USP30 inh
O=C(Cc1ccccc1)NCc1nc(-c2cccc(-c3ccn[nH]3)c2)no1	-1.5	-0.3	7.7	7.4
COc1cccc(CNCC(O)(c2ccc(F)cc2)c2ccc(F)cc2)c1	16.6	11.0	11.8	5.8
CCCCCC(O)/C=C/C(O)C(O)CCCCCCCC(=O)O (centres undefined)	-10.1	-4.9	-4.1	-14.3
O=S(=O)(NC1CCCc2ccccc21)c1ccc(F)cc1 (centres undefined)	13.1	13.1	18.8	33.8*
COc1ccc(C2C(C(=O)NCc3ccccc3)=C(C)Nc3ncnn32)cc1 (centres undefined)	-2.9	-15.4	-7.9	-4.7
CCC(=O)c1ccc(OCC(=O)Nc2ccc(C#N)cc2)cc1	8.6	46.8*	3.9	-11.4
Cn1cccc1C(=O)NC1CC(=O)N(c2ccc3c(c2)OCO3)C1 (centres undefined)	-4.4	-4.0	2.9	-1.8
Cc1ccc(C(O)Cn2cc(C(=O)Nc3cccc(C)c3)nn2)cc1 (centres undefined)	-1.4	79.6*	·	·
O=C(c1ccc(COc2cccc3ccccc23)o1)N1CCC(Cc2ccccc2)CC1	-8.3	67.9*	-0.3	-82.8
O=C(Nc1ccc2c(c1)nc1n2CCCCC1)C1c2ccccc2Oc2ccccc21	8.3	48.2*	18.1	8.3
Cc1ccc(-c2c(NC(=O)c3cccc([N+](=O)[O-])c3)n(C)c3ccccc3c2=O)cc1	3.6	14.6	14.4	32.4*
COc1ccc(C(=O)NCCc2cccs2)cc1	10.2	-3.0	9.4	13.9
Cc1cc(C)cc(N2C(N)=NC(N)=NC2c2ccccc2F)c1 (centres undefined)	-82.0	17.4	13.2	36.9*
O=C(Nc1ccc2c(c1)CCN2S(=O)(=O)c1ccccc1)Nc1ccc(F)cc1F	7.1	15.7	42.9*	14.7
CCn1cnc2ccc(C(=O)NC3CC3)cc2c1=O	-4.2	8.3	62.2*	0.6
CN(C)S(=O)(=O)c1ccc(C(=O)Nc2c(C#N)oc3ccccc23)cc1	11.0	50.8*	27.4	25.5
O=C(NCc1ccccc1Cl)C1CCCN(c2nc3ccsc3c(=O)s2)C1 (centres undefined)	0.0	54.6*	0.1	-36.4
O=C(c1cccnc1)N1CCC2(CC1)CC1(CO2)Nc2ccccc2-n2cccc21 (centres undefined)	-12.3	71.2*	0.3	-10.0
COc1ccc(S(=O)(=O)Nc2ccc3c(c2)CCCN3S(C)(=O)=O)cc1	2.1	-3.7	-0.1	8.2
FC(F)(F)c1cnc(-n2nccc2-c2ccc(Sc3ccccc3)cc2)c(Cl)c1	1.3	-2.7	-4.4	-8.5
O=C1CCC(=O)NCCCCCN(O)C(=O)CCC(=O)NCCCCCN(O)C(=O)CCC(=O)NCCCCCN1	19.5	13.0	17.7	44.3*
CN1CC(c2nc3ccccc3n2CCCOc2ccc(Cl)cc2)CC1=O (centres undefined)	-3.4	1.5	-0.1	-7.1
O=C1CS(=O)CN1c1ccc(Br)cc1 (centres undefined)	10.6	13.5	17.2	18.8
O=C(NC1CCN(c2nnc3ccc(Cl)cn23)CC1)c1ccccc1F	-1.6	-5.6	-3.3	-0.9
Cc1cccc(CNC(=O)c2ccc(-c3nnc(-c4cccc(C)c4)o3)cc2)c1	-2.2	81.6*	-1.7	6.6
SMILES	OTUD3 inh	USP17 block	USP28 inh	USP30 inh
Cc1ccsc1CCNC(=O)c1cc(-c2ccccc2)c(N2CCOCC2)s1	0.0	-1.7	1.1	9.0
CC(C)Cn1nc(C(=O)N(CCc2cccs2)Cc2cccs2)c2ccccc2c1=O	6.7	32.5*	15.4	27.6
CCCCSc1nnc2c3c(c(C#N)c(Nc4ccccc4)n12)CC(C)(C)OC3	9.9	5.5	2.7	25.9
Cc1cc(OCC(=O)Nc2ccc3c(c2)NC(=O)CO3)ccc1Cl	6.8	10.5	13.1	14.3
CCN1CCN(C(C(=O)Nc2cc(C)cc(C)c2)c2ccccc2)CC1 (centres undefined)	8.0	-6.8	6.9	2.5
Cn1c(=O)c2c(-c3ccccc3)n(CCO)cc2n(C)c1=O	-0.2	-19.5	-6.9	-0.2
O=C(NCc1ccccc1Cl)c1csnn1	0.9	-30.1	1.8	1.2
COc1ccc(S(=O)(=O)Nc2ccc3nn(C)cc3c2)cc1	-18.1	33.7*	-13.0	-62.9
COc1cccc(C(=O)Nc2cccc(N3CCCC3=O)c2)c1OC	0.0	0.4	-5.9	5.5
CCCCCn1ccc2c(cnc3nc(-c4cccnc4)nn32)c1=O	13.5	21.7	15.4	24.7
COc1cc(CCC(=O)N(C)C(c2ccccc2)c2ccccc2)cc(OC)c1OC	0.0	4.8	3.6	0.1
O=[N+]([O-])c1ccc2nc3c(c(-c4ccccc4)c2c1)CNCC3	-11.3	48.4*	-5.2	-13.5
NC(=O)c1ccccc1NC(=O)COc1ccc2c(c1)oc(=O)c1ccccc12	0.4	-3.7	-15.8	-1.4
COc1ccc(-c2coc3cc(O[C@@H]4O[C@H](CO)[C@@H](O)[C@H](O)[C@H]4O)ccc3c2=O)cc1	3.4	22.2	9.7	23.7
O=C(NCc1cccc(C(F)(F)F)c1)c1ccc(-n2cccn2)nc1	7.8	6.6	5.8	31.6*
COc1ccc(C2/C(=C(\O)c3ccccc3)C(=O)C(=O)N2c2nc3ccc(F)cc3s2)cc1 (centres undefined)	19.3	·	15.3	54.8*
CC(=O)c1sc(NCc2ccc(C)cc2)nc1C	-1.7	-15.1	49.6*	5.0
O=C(Nc1cccc(Cl)c1)c1nc(-n2cnnc2)ccc1Cl	-6.4	0.1	-7.5	7.6
CCCCNC(=O)CSc1nnc(-c2cc3ccccc3n2C)o1	31.1*	55.9*	23.1	72.4*
CC(C)CC1NC(=O)C2CC(O)CN2C1=O (centres undefined)	12.9	19.0	19.7	37.1*
COC1=C(N)C(=O)c2nc(-c3nc(C(=O)O)c(C)c(-c4ccc(O)c(OC)c4O)c3N)ccc2C1=O	14.1	45.7*	31.1*	-172.2
CCC1CCCCN1C(=O)CSc1nc2ccccc2cc1C (centres undefined)	9.0	10.0	16.7	20.9
O=C(Cc1ccccc1F)N1CCC(c2[nH]nc3nccnc23)CC1	-1.3	-9.2	-1.8	5.6
c1cc(N2CCOCC2)ccc1-c1csc(-c2ccc3c(c2)OCCO3)n1	12.4	39.8*	12.2	-34.9
CCCN1CCN(C(=O)C2CCN(c3nc4cccnc4s3)CC2)CC1	-7.0	-1.0	-7.2	8.0
